Results: PubChem BioAssay (NCATS)
“And” between values parts separate entries of the source, which are not always exact repeats. Equal values may be shown once. Inconclusive results are not listed. Where a structure was tested more than once in an assay, its records may differ in their call. The source made the active and inactive calls. Calls follow the shape of the dose curve; as a rule, active = well fitted curve in the direction sought with a large enough effect; inconclusive = small, poorly fitted or top-dose-only effect, or another doubt; inactive = no such curve, though single readings can be large; an effect the other way counts as inactive or inconclusive.

Columns and labels:
[1] = Primary qHTS for inhibitors of nuclear receptor binding SET domain protein 2 (NSD2) in an isogenic RCH-ACV NSD2 p.E1099K mutant (9B) (AID 1645876)
[2] = Primary qHTS for inhibitors of nuclear receptor binding SET domain protein 2 (NSD2) in an RCH-ACV wild type WT cells (2C) (AID 1645877)
Also: nearly all actives have a fitted effect of over 70% in size.
Potency is read from the fitted curve at half-maximal effect.

SMILES | Potency [1] | Potency [2]
COCC(c1ccc(C(F)(F)F)cc1)N1CCN(C2(C)CCN(C(=O)c3c(C)ncnc3C)CC2)CC1C (stereo not drawn) | inactive | inactive
CCN(Cc1cc(Nc2nc(C)cn3c(-c4cn[nH]c4)cnc23)sn1)C(C)(C)CO | 0.0092 µM (active) | 0.0082 µM (active)
CCc1cc(C(N)=O)ccc1-n1nc(C(C)C)c2c(-n3cnc(-c4cnn(C)c4)c3)ccnc21 | 1.18 µM (active) | 1.05 µM (active)
C=C1C(=O)O[C@@H]2[C@H]1CCC(C)=C(CCC(=O)O)[C@@]2(C)O | 20.5 µM (active) | 10.3 µM (active)
COc1ccncc1C(=O)NC(=O)Nc1ccc(-c2ccccc2)c(C(F)(F)F)c1 | inactive | inactive
CC(C)S(=O)(=O)Nc1ccc(F)c(C(=O)c2c[nH]c3ncc(-c4cccnc4)cc23)c1F | 4.09 µM (active) | 4.59 µM (active)
C=C1C(=O)O[C@@H]2[C@H]1CC[C@H](C)[C@]1(CCC(=O)O1)C2(C)O (stereo partly drawn) | 20.5 µM (active) | 14.5 µM (active)
CC(C)=CCC/C(C)=C/COCC1OC(n2ccc(=O)[nH]c2=O)C(O)C1O (stereo not drawn) | 4.01 µM (active) | 2.01 µM (active)
CC(NC(=O)Cc1cc(F)cc(F)c1)C(=O)NC1C(=O)N(C)c2ccccc2-c2ccccc21 (stereo not drawn) | 2.58 µM (active) | 3.25 µM (active)
CC(=O)O[C@]1(C(C)=O)CC[C@H]2[C@@H]3CCC4=CC(=O)CCC4=C3[C@@H](c3ccc(N(C)C)cc3)C[C@@]21C | 23 µM (active) | 23 µM (active)
CC(C)(C)[C@H](NC(=O)c1ccc(N)c(Cl)c1)C(=O)N1CCC[C@H]1C(=O)N[C@H](C#N)CC(=O)O | inactive | inactive
N#Cc1ccc(O[C@@H]2c3ccccc3C[C@H]2N2CCC[C@@H](N)C2)c(Cl)c1 | 20.5 µM (active) | 18.3 µM (active)
C=C(C(=O)O[C@H]1C/C(C)=C/CC/C(CO)=C/[C@H]2OC(=O)C(=C)[C@H]12)C(O)CO (stereo partly drawn) | 7.13 µM (active) | 2.84 µM (active)
C[C@@H]1COCCN1c1cc(=O)n2c(n1)N(Cc1cncc(Cl)c1)[C@H](C(F)(F)F)CC2 | 6.51 µM (active) | 6.51 µM (active) and inactive
C=C1C(=O)OC2/C=C(\COC(C)=O)CC/C=C(\C=O)CC(OC(=O)CC(C)C)C12 (stereo not drawn) | 2.24 µM (active) | 1.59 µM (active)
CC(C)C(C)C(O)C1CC23CC(=O)C4(O)C(=C2CCC3C1C)C=CC1(O)CC(O)CCC14C (stereo not drawn) | inactive | inactive
O=C(/C=C/c1ccccc1O)O[C@@H]1O[C@H](CO)[C@@H](O)[C@H](O)[C@H]1O | inactive | inactive
CN1CCc2cc3c(cc2C(=O)Cc2cc4c(cc2C1)OCO4)OCO3 | inactive | inactive
CC(=O)O[C@@H]1[C@@H](OC(C)=O)[C@H](C)O[C@@H](O[C@H]2[C@@H]3C=CO[C@@H](O[C@@H]4O[C@H](CO)[C@@H](O)[C@H](O)[C@H]4O)[C@@H]3[C@@]3(CO)O[C@@H]23)[C@@H]1OC(=O)/C=C/c1ccccc1 | 6.82 µM (active) | 4.83 µM (active)
Cc1cc(-c2nc3cc(F)ccc3s2)ccc1NC(=O)[C@@H](N)CCCCN | 5.25 µM (active) | 4.17 µM (active)
COc1ccc(C(=O)O[C@H]2C=COC=C3C=C4C(=O)N(C)C(=S)C(=O)N4[C@@H]32)cc1Oc1cc(C=O)ccc1O | 6.32 µM (active) | 2.82 µM (active)
CCC(CC)Nc1nc(C)c(-c2ccc(OC(F)(F)F)cc2OC)nc1OC | inactive | inactive

SMILES | Potency [1] | Potency [2]
C=C1C(=O)OC2/C=C(\COC(C)=O)CC/C=C(\C=O)CC(OC(=O)C(C)CC)C12 (stereo not drawn) | 3.17 µM (active) | 2 µM (active)
C/C(=C\CCC(C)C1=CCC2(C)OC3=C(CC12)C(=O)C(O)CC3)CO (stereo not drawn) | inactive | inactive
C=C1CCC2C(C)(C(=O)O)CCCC2(C)C1CCC1=CCOC1=O (stereo not drawn) | inactive | inactive
C=C1[C@@H](OC(C)=O)CC[C@@]2(C)[C@@H](OC(C)=O)[C@H](OC(C)=O)C3=C(C)C[C@H](OC(=O)C(C)CC)[C@@H]([C@@H](OC(C)=O)[C@H]12)C3(C)C (stereo partly drawn) | 1.21 µM (active) | 1.21 µM (active)
C[C@@H]1O[C@@H](O[C@H]2[C@@H](OC(=O)[C@]34CCC(C)(C)CC3C3=CCC5[C@@]6(C)C[C@H](O)[C@H](O[C@@H]7O[C@H](CO)[C@@H](O)[C@H](O)[C@H]7O[C@@H]7OC[C@@H](O)[C@H](O)[C@H]7O)[C@@](C)(C(=O)O)C6CC[C@@]5(C)[C@]3(C)CC4)OC[C@H](O)[C@@H]2O)[C@H](O)[C@H](O)[C@H]1O[C@@H]1OC[C@@H](O)[C@H](O)[C@H]1O (stereo partly drawn) | 1.54 µM (active) | 2.18 µM (active)
C=CC(C)(C)C12CC3C(=O)N4C(CC5(C(C)(C)C=C)c6ccccc6NC45)C(=O)N3C1Nc1ccccc12 (stereo not drawn) | inactive | inactive
O=S(=O)(c1ccccc1)N(CC(F)(F)F)c1ccc(C(O)(C(F)(F)F)C(F)(F)F)cc1 | 23 µM (active) | 23 µM (active)
COc1cc(N2CCC(N3CCN(C)CC3)CC2)ccc1Nc1ncc(Cl)c(Nc2ccccc2P(C)(C)=O)n1 | 3.65 µM (active) and 1.05 µM (active) | 4.09 µM (active) and 1.48 µM (active)
COC(=O)C1=COC(O[C@@H]2O[C@H](CO[C@@H]3O[C@H](COC(=O)/C=C\c4ccc(O)cc4)[C@@H](O)[C@H](O)[C@H]3O)[C@@H](O)[C@H](O)[C@H]2O)C2C(CO)=CCC12 (stereo partly drawn) | inactive | inactive
CC(O)(C(=O)O)C1CCC2(C)C1CCC1(C)C2CCC2C3(C)CCC(O)C(C)(COC4OC(CO)C(O)C(O)C4O)C3CCC21C (stereo not drawn) | inactive | inactive
CC[C@H]1OC(=O)[C@H](C)[C@@H](O[C@H]2C[C@@](C)(OC)[C@@H](O)[C@H](C)O2)[C@H](C)[C@@H](O[C@H]2O[C@H](C)C[C@H](N(C)C)[C@H]2O)[C@](C)(O)C[C@@H](C)C(=O)[C@H](C)[C@@H](O)[C@]1(C)O | inactive | inactive
C[C@@H]1CC[C@]2(C(=O)O)CC[C@]3(C)C(=CCC4[C@@]5(C)CC[C@H](O)[C@](C)(C(=O)O)C5CC[C@]43C)C2[C@]1(C)O (stereo partly drawn) | inactive | inactive
CC1(C)C2CCC(CO[C@@H]3O[C@H](CO[C@@H]4OC[C@](O)(CO)[C@H]4O)[C@@H](O)[C@H](O)[C@H]3O)C1C2 (stereo partly drawn) | inactive | inactive
CCn1nc(C2CCN(C(=O)CCO)CC2)nc1-c1cnc(N)c(-c2nnc(C(C)(C)C)o2)n1 | 164 nM (active) and 296 nM (active) | 64.9 nM (active) and 263 nM (active)
CC(=O)CC(=O)Nc1ccc(Cl)c(C(F)(F)F)c1 | 20.5 µM (active) | 10.3 µM (active)
COc1ccc(C2(N(C)C(=O)c3ccc(NC(=O)c4ccco4)cc3)CCOCC2)cc1 | inactive | inactive
CC1(CO)CC2C(O)C3=C(CC(C)(O)C2C1)C(=O)OC3 (stereo not drawn) | inactive | inactive
C/C(=C/C=C\C=C\Cc1cnco1)[C@@H](O)C(C)(C)C(N)=O | inactive | inactive
C=C1C(=O)OC2CC(C)=C(C(C)CCCOC(C)=O)C(OC(=O)CC(C)CC)C12 (stereo not drawn) | 7.09 µM (active) | 7.09 µM (active)
COc1ccnc(CS(=O)c2nc3cc(OC(F)F)ccc3[nH]2)c1OC (stereo not drawn) | inactive | inactive
COc1ccccc1C(=O)Nc1cccc(NC(=O)c2cccc(C)c2)c1 | inactive | inactive
Cc1cc(-c2ncc(-c3cccnc3)cc2/C=C/c2ccccc2)cnc1-c1cccnc1 | inactive | inactive
